# From PubChem BioAssay (Tox21)
# Records with an inconclusive call do not appear. Unmarked numbers belong to inactive results. Active and inactive are the calls of the source. Calls come from the whole dose curve.
# Biological target: Muscarinic acetylcholine receptor M1 (Homo sapiens) (UniProt P11229)
# Assay: Cholinergic receptor muscarinic 1 (CHRM1) small molecule antagonists, cell-based qHTS assay (AID 1963588); note: nearly all actives have a fitted effect of over 40% in size
# Details: CHRM1-CHO antagonist mode, calcium flux fluorescence; series mostly up to 61.5 µM; activity, negative = inhibition: at the top concentration
# Description: National Center for Advancing Translational Sciences [NCATS]
# Division of Preclinical Innovation [DPI]
# U.S. Environmental Protection Agency [EPA]
# National Institutes of Environmental Health Sciences [NIEHS]
# National Toxicology Program [NTP]
# U.S. Food and Drug Administration [FDA]
# The CHRM1 is a muscarinic receptor. This receptor plays a crucial role in learning and memory processes and has long been identified as a promising therapeutic target for the improvement of cognitive decline in Alzheimer's disease (AD). The CHRM1-CHO cell line stably expressing human muscarinic acetylcholine receptor M1 (CHRM1) can be used for screening agonists and antagonists of interactions between CHRM1 and its ligands. The CHRM1-CHO Calcium Flux Assay is a homogeneous fluorescence-based assay for detecting the intracellular calcium level using FDSS kinetic plate reader system.
# Tox21 Assay Protocol Summary:
# CHRM1-CHO cells were dispensed at 1000 cells/3uL/well in 1536-well black-clear bottom plates using a Multidrop Dispenser. After the assay plates were incubated at a 37 C/5% CO2 incubator for 18 h, 3 uL of Dye Loading Buffer was transferred to the assay plate by a Flying Reagent Dispenser. The assay plates were incubated at 37 C for 1h. For antagonist mode, 23 nL of compounds dissolved in DMSO, positive controls or DMSO only was transferred to the assay plate by a pin tool. After 5 min incubation at room temperature, 1.5 uL of acetylcholine at 50nM was added to each well. The fluorescence intensity in the plates was measured using FDSS 7000EX kinetic plate reader for 3 min at 1 sec intervals. Each test compound was measured at 15 concentrations in three independent runs.
# % is set by controls: 0 for no effect and ±100 for the full control effect.
# Sequence of Muscarinic acetylcholine receptor M1 (Homo sapiens) (P11229 whole entry, looked up): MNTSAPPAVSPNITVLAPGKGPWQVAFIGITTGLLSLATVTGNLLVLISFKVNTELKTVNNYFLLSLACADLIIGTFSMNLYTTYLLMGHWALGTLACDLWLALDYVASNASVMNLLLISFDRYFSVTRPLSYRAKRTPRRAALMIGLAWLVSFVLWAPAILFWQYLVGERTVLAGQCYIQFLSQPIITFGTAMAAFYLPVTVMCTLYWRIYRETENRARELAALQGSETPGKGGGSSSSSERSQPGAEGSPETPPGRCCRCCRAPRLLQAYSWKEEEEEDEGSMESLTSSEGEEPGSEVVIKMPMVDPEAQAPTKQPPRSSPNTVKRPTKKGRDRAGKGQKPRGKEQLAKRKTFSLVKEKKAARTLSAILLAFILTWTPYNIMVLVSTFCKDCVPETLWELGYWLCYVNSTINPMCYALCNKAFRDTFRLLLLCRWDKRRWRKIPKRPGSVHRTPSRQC
Compound,"activity, negative = inhibition",Potency
CC1COc2ccccc2N1C(=O)C(Cl)Cl (stereo not given),-14.7%,
c1coc(CNc2ncnc3nc[nH]c23)c1,-9.4%,
CC(C)CCOCCC(C)C,-10.4%,
Cc1ccccc1S(N)(=O)=O,11%,
Cc1ccc(O)c([N+](=O)[O-])c1,9.23%,
c1ccc2c(c1)CCc1ccccc1N2,,inactive
O=S(=O)(O)c1ccc2c(N=Nc3ccc(S(=O)(=O)O)c4ccccc34)c(O)c(S(=O)(=O)O)cc2c1,-10.6% [at 5.58 µM],
O=C(CCS)OCC(COC(=O)CCS)(COC(=O)CCS)COC(=O)CCS,-12.6%,
CCCCC(CC)COC(=O)c1ccc(O)cc1 (stereo not given),11.5%,
COC(=O)N[C@H](C(=O)N[C@@H](Cc1ccccc1)[C@@H](O)CN(Cc1ccc(-c2ccccn2)cc1)NC(=O)[C@@H](NC(=O)OC)C(C)(C)C)C(C)(C)C,-1.34% [at 28.3 µM],
Oc1c(Cl)ccc(Cl)c1Cl,,inactive
O=C1OCCO1,23.4%,
O=C(O)/C=C/c1ccc(Cn2ccnc2)cc1,0.466% [at 28.3 µM],
O=C(O)c1ccccc1C(c1ccc(O)cc1)c1ccc(O)cc1,9.69%,
CCOC(=O)c1ccc(C)cc1,63.8%,
CC(C)CCCCCCCCCCCCCCC(=O)O,6.66%,
CC(CO)CO,31.2%,
Cc1ccc(C(C)C)cc1O,8.85%,
CC/C=C\CCOC(=O)CCCCC,4.46%,
CCCCCCCC/C=C\CCCCCCCC(=O)OCCCC,5.7% [at 12.6 µM],

Compound,"activity, negative = inhibition",Potency
CCc1occc(=O)c1O,3.3%,
C/C=C/CO,-3.21%,
C/C(=N\O)[C@@H](C)NCC(C)(C)CN[C@H](C)/C(C)=N/O,-5.48% [at 28.3 µM],
Nc1cc(S(=O)(=O)O)cc2cc(S(=O)(=O)O)cc(O)c12,,inactive
C=CCCCCCCCC,-18.6%,
CC(=O)O[C@@H]1CC2C3CCc4cc(OC(=O)c5ccccc5)ccc4C3CCC2(C)[C@H]1OC(C)=O (stereo not given in full),3.82% [at 28.3 µM],
C=CCCC=C,-8.61%,
CCCCCC(CC)OC(=O)CCCOc1ccc(Cl)cc1Cl (stereo not given),15.9%,
C=C1CC/C=C(\C)CC[C@@H]2[C@@H]1CC2(C)C,13.6%,
COc1ccc(NC(C)=O)cc1,7.2%,
COCc1ccc(COC)cc1,11.6%,
C1COCCO1,11.7%,
O=C(O)[C@@H]1[C@H]2C[C@H]3c4[nH]c5ccccc5c4CCN3C[C@@H]2CC[C@@H]1O,-9.89% [at 28.3 µM],
OCCc1ccccn1,22.1%,
OC1CCCC1,,inactive
O=C1Cc2cc(Cl)ccc2N1,-1.34% [at 28.3 µM],
CCCCCCS,2.03%,
C=C(C)[C@@H]1CC[C@@H](C)C[C@@H]1O,-0.0049%,
Nc1nnnn1-c1ccccc1,34.7% [at 28.3 µM],
CN1[C@@H]2CC[C@H]1CC(NC(=O)n1c(=O)[nH]c3ccccc31)C2 (stereo not given in full),-18.2% [at 28.3 µM],
